Screening results: PubChem, National Center for Advancing Translational Sciences (NCATS)
Sm TGR block: S. mansoni TGR enzyme inhibition. Q962Y6. purified TGR, DTNB reduction, TNB absorbance 405 nm. Potency, µM (highest dose often 114 µM), inactives show at the highest dose activity change, negative = inhibition, most hits filed as inhibitors. 3% of 360,000 active. AID 485364; note: potency is the fitted concentration of half-maximal effect; % is set by controls: 0 for no effect and ±100 for the full control effect; nearly all actives have a fitted effect of over 60% in size
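TGR 20 nM + NADPH 100 uM (dispensed conc.), cpd preinc 15 min RT; start with NADPH (500 uM addition) then DTNB (15 mM addition). Kinetic TNB absorbance, 405 nm filter. Four-parameter Hill fit across titration.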
CHX counter: counter-screen hit for Shiga toxin inhibitors, cycloheximide. max response, %. cell reporter, cycloheximide protein synthesis inhibition counterscreen. 12% of 300,000 active; in the data active = max response mostly above about 13%, no sharp cut-off; inactive = mostly below about 14%; note: read at 38.3 µM for the half of the compounds with a filed dose; 0% is about no effect
TbPYK inhibitor: blocks Trypanosoma brucei pyruvate kinase; Potency, µM (series often up to 76.8 µM), inactives show at the top dose activity, negative = inhibition, usual class: inhibitors; TbPYK enzyme, Kinase-Glo Plus ATP luminescence, 45 min; 0.12% of 410,000 active; note: potency is the fitted concentration of half-maximal effect; % is set by controls: 0 for no effect and ±100 for the full control effect; nearly all actives have a fitted effect of over 50% in size
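Enzyme and substrate buffer are dispensed first and compound is pin-transferred. ADP at 130 uM final then starts the reaction, which runs 45 min at room temperature. Detection reagent is added for 10 min before luminescence is imaged.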
Giardia FBPA inh: blocks Giardia fructose-bisphosphate aldolase activity. A8B2U2. purified Giardia FBPA. Potency, µM (doses to about 59.6 µM), without a hit: at the top dose activity, negative = inhibition, hits mostly inhibitors. 0.71% of 290,000 active; note: potency is the fitted concentration of half-maximal effect; % is set by controls: 0 for no effect and ±100 for the full control effect; nearly all actives have a fitted effect of over 55% in size
Target sequence (A8B2U2 whole entry, looked up): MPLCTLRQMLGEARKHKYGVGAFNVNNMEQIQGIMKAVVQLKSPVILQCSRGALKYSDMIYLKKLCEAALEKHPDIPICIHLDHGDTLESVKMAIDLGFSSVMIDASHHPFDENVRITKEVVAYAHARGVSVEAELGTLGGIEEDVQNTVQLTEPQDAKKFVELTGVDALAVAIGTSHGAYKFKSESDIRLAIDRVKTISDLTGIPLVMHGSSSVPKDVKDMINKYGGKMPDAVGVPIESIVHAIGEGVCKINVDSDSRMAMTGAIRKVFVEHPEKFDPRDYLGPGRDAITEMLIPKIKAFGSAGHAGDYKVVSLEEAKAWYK
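Giardia FBPA (40 nM reagent) was preincubated 10 min at RT with compound (up to 57.5 uM final), then substrate plus GAPDH/TPI/NAD/arsenate coupling system with diaphorase/resazurin was added; resorufin fluorescence (525/598 nm) was read after 20 min.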
LmPK inh: blocks Leishmania mexicana pyruvate kinase activity | purified LmPK, Kinase-Glo ATP luminescence, 1 h | AID 1721 | Potency, µM (titrated, usually from 57.5 µM), for the others: at the highest dose activity change, negative = inhibition, actives largely listed as inhibitors | 0.37% of 290,000 active; note: potency is the fitted concentration of half-maximal effect; % is set by controls: 0 for no effect and ±100 for the full control effect
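Purified LmPK (0.1 nM) converted ADP (0.1 mM) to ATP with PEP (0.5 mM) in imidazole buffer pH 7.2 with KCl and MgCl2, 1 h at room temperature. ATP was read by Kinase-Glo luminescence; data normalized to uninhibited and no-enzyme controls.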
Shiga inhibitor: blocks Shiga toxin action in Vero cells; Vero cells, Shiga toxin protein synthesis inhibition reporter; inhibition, % at 38.7 µM; 9.2% of 290,000 active; in the data active = inhibition mostly above about 28%, no sharp cut-off; inactive = mostly below about 43%; note: 0% is about no effect
Starred values were filed as active, the others as inactive; ? = inconclusive; nt = no result shown; [ ] = remark or other dose. The full list was thinned out, with hits kept by preference. Unless noted, calls come from the whole dose curve; as a rule, active = well fitted curve in the direction sought with a large enough effect; inconclusive = small, poorly fitted or top-dose-only effect, or another doubt; inactive = no such curve, though single readings can be large; an effect the other way counts as inactive or inconclusive.

SMILES | Sm TGR block | CHX counter | TbPYK inhibitor | Giardia FBPA inh | LmPK inh | Shiga inhibitor
O=C1CC(Sc2ncccn2)C(=O)N1c1ccccc1C(F)(F)F (stereo not drawn) | 40µM* | 1 | 0% | 1% | -1% | 6
O=C(Nc1ccc2c(c1)OCO2)O[C@@H]1C[C@H]2CCCC(=O)N3CC[C@@H](C1)[C@@H]23 | 1% | 7 | -5% | 7% | -15% | 8
COc1ccccc1CCCNC(=O)C1CCC(=O)N(Cc2ccccc2F)C1 (stereo not drawn) | -21% | 41* | 5% | 6% | -1% | 100*
N=S(=O)(O)Cc1noc2ccccc12 | nt | nt | nt | -1% | nt | nt
C/C(=N/NC(=O)c1cccc(C)c1)c1c(O)cc(C)oc1=O | -1% | 31* | -1% | ? | -1% | 61*
Nc1nonc1C(=O)NCCNc1ccc([N+](=O)[O-])cc1 | 16% | -2 | -1% | 1% | -3% | -6
O=C(Nc1nc2ccc(C(=O)N3CCCCC3)cc2s1)C1CCCCC1 | 7% | -3 | 0% | 2% | -10% | -27
COc1ccc(CCNC(=O)c2ccc(Nc3nc4ccccc4n4nnnc34)cc2)cc1OC | -10% | nt | 1% | nt | nt | nt
CC(/C=N/NC(=O)c1cc(C(C)C)[nH]n1)=C\c1ccccc1 | -10% | -1 | 2% | 6% | 0% | 18
COCCNC(=O)c1ccc(-c2nc(CS(=O)(=O)c3ccccc3)c(C)o2)cc1 | 22µM* | nt | 0% | nt | nt | nt
NC(=O)c1ccc(-c2ncc(-c3ccccc3)o2)cc1 | -6% | 44* | -7% | 1% | -8% | 85*
Cc1ccc(Nc2nnc(-c3ccc(C)c(S(=O)(=O)N4CCOCC4)c3)c3ccccc23)c(C)c1 | 2% | nt | -8% | nt | nt | nt
O=C(O)CCc1ccc(-c2ccc(Cl)cc2)o1 | 5µM* | 12 | ? | 9% | -9% | 36
C/C(=N/NC(=O)c1ccc2c(c1)OCO2)c1ccc(NC(=O)c2ccc(F)cc2)cc1 | -21% | 34* | 5% | nt | -10% | 40*
CCOC(=O)c1c(-c2ccc(C)o2)csc1NC(=O)COC(=O)c1ccc(NC(N)=O)cc1 | 10µM* | -6 | 0% | -25% | 5% | -16
O=S(=O)(O)c1ccc2c(c1)-c1nc-2nc2[nH]c(nc3nc(nc4[nH]c(n1)c1ccc(S(=O)(=O)O)cc41)-c1ccc(S(=O)(=O)O)cc1-3)c1ccc(S(=O)(=O)O)cc21 | nt | -13 | nt | ? | nt | -6
O=C(O)Cc1cc(F)c(S(=O)(=O)N2CCN(S(=O)(=O)c3ccc4c(c3)OCCO4)CC2)cc1F | nt | -7 | nt | nt | nt | -5
CC1=C(C(=O)Nc2ccc(C)cn2)C(c2cnn(C)c2)C2=C(CCCC2=O)N1 (stereo not drawn) | 2% | -2 | -3% | 0% | -1% | 14
Clc1c(-c2ccccc2)nnn1-c1ccccc1 | 1% | 56* | -8% | 2% | -23% | 105*
Cc1nonc1NC(=O)c1oc2ccc(F)cc2c1C | -2% | -7 | 1% | nt | -18% | -3
Cc1ccc(C)c(NC(=O)CN2CCSc3ccc(S(=O)(=O)N4CCCC4)cc32)c1 | -4% | nt | -13% | nt | nt | nt
CC(C)CCN1CCc2nc(-c3ccccc3)c3c(c2C1)COC(C)C3 (stereo not drawn) | nt | nt | nt | -13%[12.9 µM] | nt | nt
FC(F)Oc1ccc(NC(=S)N2CCc3ccccc32)cc1 | 6% | 36* | 1% | -4% | -6% | 78*
COc1cc(NC(=O)C2CCN(S(=O)(=O)c3c(C)noc3/C=C/c3c(C)cc(C)cc3C)CC2)cc(OC)c1 | 2% | nt | 3% | nt | nt | nt
O=C(Nc1ccc(C(=O)Oc2ccccc2)c(O)c1)c1ccccc1 | 10% | 28* | -1% | -14% | -1% | 82*
SMILES | Sm TGR block | CHX counter | TbPYK inhibitor | Giardia FBPA inh | LmPK inh | Shiga inhibitor
C[C@@H]1C(SC2Cn3cnc[n+]3C2)=C(C(=O)[O-])N2C(=O)[C@H]([C@@H](C)O)[C@@H]12 (stereo partly drawn) | nt | nt | 2% | nt | nt | nt
C=C1SC(=Nc2ccccc2Cl)N(C(=O)c2sc3ccccc3c2Cl)C12CCCCC2 | 8% | 25* | nt | 3% | 5% | 43
COc1cccc(-c2noc(CCC(=O)Nc3cccnc3)n2)c1 | -18% | 25* | 2% | 4% | 4% | 77
CC(C)c1ccc(NC(=O)COc2ccc(F)cc2C(=O)c2cnn(-c3ccccc3)c2)cc1 | 7% | 73* | 7% | -2% | -1% | 120*
CCC(C)c1ccc(NC(=O)c2cccs2)cc1 (stereo not drawn) | 12% | 30* | -11% | -9% | -9% | 59*
Cc1cccc(Oc2ccc3c(c2)cc(C(=O)O)n3C)c1 | 64% | -3 | -1% | 8% | -2% | -23
O=C(CCl)Nc1cccc2ncccc12 | 45µM* | -2 | -3% | -26% | -4% | -13
c1ccc(-c2noc(CSc3nnnn3C3CCCCC3)n2)cc1 | 14% | 28* | 5% | -1% | 4% | 46
CC(/C=N/n1c(-c2ccncc2)n[nH]c1=S)=C\c1ccco1 | 32µM* | -2 | ? | -8% | 2% | -4
CCCCn1nnnc1SCC(=O)Nc1ccc2c(c1)OCCO2 | -3% | 7 | -6% | 0% | -2% | 17
CCOCCOC(=O)C1=C(C)Nc2ccc(C)cc2S1 | -1% | 22* | -16% | -12% | 0% | 50
CC(=O)c1ccc(NC(=O)C(C)Sc2ccccn2)cc1 (stereo not drawn) | nt | 34* | 6% | -1% | 2% | 77*
COc1ccc(NC(=S)Nc2cccc3ccccc23)cc1OC | -1% | 30* | 1% | -29% | 5% | 18
Cc1cccc(N2C(=O)NC(=O)/C(=C/c3ccc([N+](=O)[O-])o3)C2=O)c1 | 8.9µM* | 3 | ? | ? | -10% | 14
CCCCOc1ccc(-c2nnc(-c3cc[n+](C)cc3)o2)cc1 | 0% | 3 | -2% | -4% | 2% | 34
COC(=O)c1cc(NC(=O)c2ccc([N+](=O)[O-])cc2)c(=O)oc1C | 56µM* | -5 | -6% | -2% | 1% | -2
CNc1cc(Cl)c2nonc2c1[N+](=O)[O-] | 0.45µM* | 1 | 3% | -21% | 5% | -9
Brc1cc2[nH]cnc2c2ccccc12 | ? | 5 | -10% | 18µM* | 0% | -10
Cc1cc(Nc2ccccc2C)n2nc(Cc3ccc(Cl)cc3)nc2n1 | 0% | nt | 0% | nt | nt | nt
Cn1c(=O)c2c(nc(CN3CCN(c4ccccc4F)CC3)n2Cc2ccc(F)cc2)n(C)c1=O | 3% | nt | 1% | nt | nt | nt
COc1ccc(OC)c(C=C2CCc3ccccc3C2=O)c1 | nt | nt | -8% | nt | nt | nt
COC(=O)c1ccccc1NC(=O)c1ccc2c(c1)OCCCO2 | 3% | 22* | 0% | nt | -6% | 30
